Where “and” joins values, the source holds several entries; their conditions need not be identical. Identical values can stand only once. A structure can be active in one record and inactive in another. Calls of active or inactive are those of the source. Rule for the calls: active = hit-call score of the fitted dose curve at least 0.9, where 1 is the maximum; inactive = score below 0.9.
Columns and labels:
[1] = ATG_M_61_CIS: Attagene CIS-FACTORIAL HepG2 Assay for M61 Transcription Factor (Internal Marker) (AID 2282937); details: HepG2 Attagene CIS-FACTORIAL M61 internal marker reporter; actives raise or lower the signal
Summary of the method: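 Endogenous transcription factor activity in HepG2 is read through transiently transfected cis-element reporter units. After 24 h dosing, RNA undergoes reverse transcription, PCR and primer extension with 6-FAM before capillary electrophoresis; DMSO-referenced bidirectional fit.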

[2] = ATG_M_19_CIS: Attagene CIS-FACTORIAL HepG2 Assay for M19 Transcription Factor (Internal Marker) (AID 2282939); details: HepG2 Attagene CIS-FACTORIAL M19 internal marker reporter; actives raise or lower the signal
Summary of the method: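 Chemical-treated HepG2 (24 h) with MRTU constructs; reporter transcripts detected by fluorescent RT-PCR fragment analysis on capillary electrophoresis. Internal background marker, DMSO as baseline.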

[3] = ATG_ERE_CIS: Attagene CIS-FACTORIAL HepG2 Assay for Estrogen Response Element (ERE) (AID 2282940); details: HepG2 ERE cis-reporter, Attagene RNA transcript; actives raise or lower the signal
Summary of the method: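 Human liver cells (HepG2) bearing transiently transfected, promoter-regulated reporter units were exposed 24 h. Reporter mRNA induction was detected by capillary electrophoresis of labelled RT-PCR products and fitted bidirectionally to DMSO.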

[4] = ATG_Ets_CIS: Attagene CIS-FACTORIAL HepG2 Assay for human Erythroblast Transformation Specific (ETS) (AID 2282941); details: HepG2 ETS cis-reporter transcription, actives raise or lower the signal
Summary of the method: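 RT-PCR/capillary electrophoresis fluorescence read-out of reporter mRNA; HepG2 transient multi-reporter transfection; 24 h compound exposure; gain or loss of signal fitted bidirectionally relative to DMSO.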

[5] = molecular target: Hepatocyte nuclear factor 3-beta (Homo sapiens) (UniProt Q9Y261); assay: ATG_FoxA2_CIS: Attagene CIS-FACTORIAL HepG2 Assay for human Forkhead box A2 (FOXA2) (AID 2282942); details: HepG2 cis-reporter transcription factor activity, 24 h; actives raise or lower the signal
Sequence of Hepatocyte nuclear factor 3-beta (Homo sapiens) (Q9Y261 whole entry, looked up): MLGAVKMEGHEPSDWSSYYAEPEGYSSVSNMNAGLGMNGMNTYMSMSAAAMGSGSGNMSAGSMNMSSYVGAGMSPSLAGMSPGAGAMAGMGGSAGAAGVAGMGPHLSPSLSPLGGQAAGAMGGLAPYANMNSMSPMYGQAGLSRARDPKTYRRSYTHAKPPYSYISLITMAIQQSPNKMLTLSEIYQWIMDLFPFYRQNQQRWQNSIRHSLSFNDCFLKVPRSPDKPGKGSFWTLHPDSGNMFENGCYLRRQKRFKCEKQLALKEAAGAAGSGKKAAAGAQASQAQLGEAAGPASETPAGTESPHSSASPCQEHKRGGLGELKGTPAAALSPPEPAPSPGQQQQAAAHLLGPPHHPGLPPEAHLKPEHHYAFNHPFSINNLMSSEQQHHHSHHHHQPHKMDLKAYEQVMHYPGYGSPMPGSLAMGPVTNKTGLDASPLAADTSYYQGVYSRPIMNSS
Summary of the method: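 Reporter transcript induction is measured by fluorescence after capillary electrophoresis of RT-PCR products from HepG2 cells exposed 24 h. Cis-regulated reporter units report endogenous factor activity; curves fitted both directions against DMSO.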

[6] = ATG_FoxO_CIS: Attagene CIS-FACTORIAL HepG2 Assay for human Forkhead box O (FoxO) (AID 2282943); details: HepG2 Attagene cis-reporter, FoxO element, mRNA; actives raise or lower the signal
Summary of the method: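 Human hepatoma HepG2 cells carry transiently introduced reporter transcription units controlled by cis promoter elements. Chemical treatment lasted 24 h, and mRNA signal was compared with DMSO.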

[7] = ATG_GATA_CIS: Attagene CIS-FACTORIAL HepG2 Assay for human GATA Binding Protein (AID 2282944); details: HepG2 GATA cis-element reporter, Attagene multiplex mRNA; actives raise or lower the signal
Summary of the method: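 Transfected cis-reporter HepG2 cells were treated with chemicals for 24 hours. Total RNA was then converted to cDNA, amplified with reporter-specific primers and analysed by fluorescent capillary electrophoresis, using DMSO-treated wells as baseline.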

[8] = ATG_GLI_CIS: Attagene CIS-FACTORIAL HepG2 Assay for human Zinc Finger Protein GLI1 (AID 2282945); details: HepG2, Attagene cis-factorial reporter mRNA, GLI element; actives raise or lower the signal
Summary of the method: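 Bidirectional curve fits relative to DMSO, using reporter mRNA levels from RT-PCR plus capillary electrophoresis. Cells were HepG2 transiently carrying cis-regulated reporter constructs, harvested 24 h after dosing.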

[9] = molecular target: Bile acid receptor (Homo sapiens) (UniProt Q96RI1); assay: ATG_IR1_CIS: Attagene CIS-FACTORIAL HepG2 Assay for human Nuclear Receptor Subfamily 1 Group H Member 4 (NR1H4), IR1 submotif (AID 2282946); details: IR1 reporter transcription, actives raise or lower the signal
Sequence of Bile acid receptor (Homo sapiens) (Q96RI1 whole entry, looked up): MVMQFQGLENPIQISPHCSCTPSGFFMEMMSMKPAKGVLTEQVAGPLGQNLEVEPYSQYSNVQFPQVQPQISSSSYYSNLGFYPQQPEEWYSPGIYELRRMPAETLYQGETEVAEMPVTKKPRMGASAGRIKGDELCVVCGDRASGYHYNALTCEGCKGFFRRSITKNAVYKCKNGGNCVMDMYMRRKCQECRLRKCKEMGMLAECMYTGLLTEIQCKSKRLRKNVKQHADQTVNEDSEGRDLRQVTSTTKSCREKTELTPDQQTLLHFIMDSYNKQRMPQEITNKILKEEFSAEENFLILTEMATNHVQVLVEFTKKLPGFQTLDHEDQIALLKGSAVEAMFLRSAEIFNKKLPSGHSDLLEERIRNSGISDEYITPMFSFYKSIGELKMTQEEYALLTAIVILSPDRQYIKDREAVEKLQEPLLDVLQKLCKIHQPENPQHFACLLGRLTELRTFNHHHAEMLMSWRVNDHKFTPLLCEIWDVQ
Summary of the method: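 HepG2 cells transiently transfected with multiplexed cis-element reporter units read endogenous transcription factor activity. After 24 h compound exposure, reporter mRNA was quantified by RT-PCR, fluorescent labelling, HpaI digestion and capillary electrophoresis; bidirectional fitting versus DMSO baseline.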

[10] = ATG_GRE_CIS: Attagene CIS-FACTORIAL HepG2 Assay for human Glucocorticoid Response Elements (GRE) (AID 2282947); details: HepG2 GRE cis-reporter, Attagene multiplex mRNA; actives raise or lower the signal
Summary of the method: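 Reporter transcripts read by RT-PCR with capillary electrophoresis fluorescence after a 24 h chemical exposure of HepG2 cells transiently transfected with multiple cis-element reporter units. Gain or loss fitted against DMSO.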

[11] = ATG_ISRE_CIS: Attagene CIS-FACTORIAL HepG2 Assay for human Interferon Regulatory Factor 1 (IRF1) binding to an Interferon-Stimulated Response Element (ISRE) (AID 2282948); details: HepG2 ISRE cis-reporter (Attagene), mRNA transcription readout; actives raise or lower the signal
Summary of the method: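 Read-out: fluorescent RT-PCR products resolved by capillary electrophoresis, reporting endogenous transcription factor activity via ISRE-driven reporter mRNA in transfected HepG2 cells dosed for 24 h; gain or loss fitted relative to DMSO.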

[12] = ATG_M_32_CIS: Attagene CIS-FACTORIAL HepG2 Assay for M32 Transcription Factor (Internal Marker) (AID 2282949); details: HepG2 Attagene cis-factorial M32 reporter, mRNA; actives raise or lower the signal;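 note: background control marker of the multiplexed CIS panel rather than a real target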
Summary of the method: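 HepG2 human liver cells transiently transfected with cis-promoter-driven multiple reporter transcription units, dosed 24 h. Reporter mRNA quantified by RT-PCR, FAM-labelled primer extension, HpaI digest and capillary electrophoresis; bidirectional fit versus DMSO baseline.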

[13] = ATG_M_06_CIS: Attagene CIS-FACTORIAL HepG2 Assay for M06 Transcription Factor (Internal Marker) (AID 2282950); details: HepG2 Attagene CIS-FACTORIAL M06 internal marker reporter; actives raise or lower the signal
Summary of the method: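 Cells (HepG2, transiently carrying cis-driven reporter units) receive chemical for 24 h before RNA isolation. Reporter cDNA is PCR-amplified, FAM-labelled by primer extension, HpaI-digested and sized on a capillary analyser.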

[14] = molecular target: Hypoxia-inducible factor 1-alpha (Homo sapiens) (UniProt Q16665); assay: ATG_HIF1a_CIS: Attagene CIS-FACTORIAL HepG2 Assay for human Hypoxia Inducible Factor 1 (HIF1A) (AID 2282951); details: HepG2 Attagene cis-factorial HIF1a reporter transcription; actives raise or lower the signal
Sequence of Hypoxia-inducible factor 1-alpha (Homo sapiens) (Q16665 whole entry, looked up): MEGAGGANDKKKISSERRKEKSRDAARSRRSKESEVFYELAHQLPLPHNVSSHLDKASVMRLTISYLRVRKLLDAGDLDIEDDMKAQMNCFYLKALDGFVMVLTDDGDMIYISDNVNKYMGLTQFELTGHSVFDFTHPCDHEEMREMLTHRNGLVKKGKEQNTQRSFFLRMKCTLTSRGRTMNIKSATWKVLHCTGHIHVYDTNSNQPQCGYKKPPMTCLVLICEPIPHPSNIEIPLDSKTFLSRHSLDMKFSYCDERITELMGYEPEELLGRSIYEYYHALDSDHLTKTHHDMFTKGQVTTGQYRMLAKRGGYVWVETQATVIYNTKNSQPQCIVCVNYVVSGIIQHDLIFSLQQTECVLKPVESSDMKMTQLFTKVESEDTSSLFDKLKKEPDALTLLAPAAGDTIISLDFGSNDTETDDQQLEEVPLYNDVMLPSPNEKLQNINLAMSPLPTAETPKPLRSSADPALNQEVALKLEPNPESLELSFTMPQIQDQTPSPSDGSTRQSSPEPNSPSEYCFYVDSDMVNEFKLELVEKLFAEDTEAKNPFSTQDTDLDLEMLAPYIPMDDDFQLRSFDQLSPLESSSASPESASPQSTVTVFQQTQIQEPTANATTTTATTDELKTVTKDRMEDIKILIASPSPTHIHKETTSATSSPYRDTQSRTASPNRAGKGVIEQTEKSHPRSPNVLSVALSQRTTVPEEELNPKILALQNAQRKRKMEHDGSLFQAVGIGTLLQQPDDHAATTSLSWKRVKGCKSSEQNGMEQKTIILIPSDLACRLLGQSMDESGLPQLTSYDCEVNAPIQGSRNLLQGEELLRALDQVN
Summary of the method: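 Fluorescence intensity of capillary-separated, 6-FAM-labelled reporter amplicons gives mRNA induction in HepG2 cells carrying transfected cis-promoter reporter units; cells exposed 24 h, responses fitted up or down from DMSO.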

[15] = molecular target: Hepatocyte nuclear factor 6 (Homo sapiens) (UniProt Q9UBC0); assay: ATG_HNF6_CIS: Attagene CIS-FACTORIAL HepG2 Assay for human Hepatocyte Nuclear Factor 6 (HNF6) (AID 2282952); details: HepG2 Attagene cis-factorial HNF6 reporter transcription; actives raise or lower the signal
Sequence of Hepatocyte nuclear factor 6 (Homo sapiens) (Q9UBC0 whole entry, looked up): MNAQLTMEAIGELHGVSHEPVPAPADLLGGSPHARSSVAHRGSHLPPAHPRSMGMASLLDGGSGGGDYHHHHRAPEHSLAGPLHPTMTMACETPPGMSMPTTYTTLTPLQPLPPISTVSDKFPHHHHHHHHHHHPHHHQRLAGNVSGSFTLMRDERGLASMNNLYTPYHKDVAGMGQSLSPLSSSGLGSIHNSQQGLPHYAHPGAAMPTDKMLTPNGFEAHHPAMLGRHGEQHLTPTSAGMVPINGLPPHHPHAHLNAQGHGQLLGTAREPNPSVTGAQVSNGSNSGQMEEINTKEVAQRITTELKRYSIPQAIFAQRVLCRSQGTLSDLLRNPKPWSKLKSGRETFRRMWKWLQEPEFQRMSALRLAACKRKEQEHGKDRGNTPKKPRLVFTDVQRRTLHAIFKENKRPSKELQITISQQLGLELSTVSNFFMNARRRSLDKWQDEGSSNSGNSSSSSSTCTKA
Summary of the method: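 Activity values derive from bidirectional fitting against DMSO of reporter mRNA levels, measured by capillary electrophoresis of labelled RT-PCR products from HepG2 cells exposed 24 h.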

[16] = molecular target: Heat shock factor protein 1 (Homo sapiens) (UniProt Q00613); assay: ATG_HSE_CIS: Attagene CIS-FACTORIAL HepG2 Assay for human Heat Shock Transcription Factor 1 (HSE) (AID 2282953); details: HepG2 HSE cis-reporter, Attagene RNA transcription; actives raise or lower the signal
Sequence of Heat shock factor protein 1 (Homo sapiens) (Q00613 whole entry, looked up): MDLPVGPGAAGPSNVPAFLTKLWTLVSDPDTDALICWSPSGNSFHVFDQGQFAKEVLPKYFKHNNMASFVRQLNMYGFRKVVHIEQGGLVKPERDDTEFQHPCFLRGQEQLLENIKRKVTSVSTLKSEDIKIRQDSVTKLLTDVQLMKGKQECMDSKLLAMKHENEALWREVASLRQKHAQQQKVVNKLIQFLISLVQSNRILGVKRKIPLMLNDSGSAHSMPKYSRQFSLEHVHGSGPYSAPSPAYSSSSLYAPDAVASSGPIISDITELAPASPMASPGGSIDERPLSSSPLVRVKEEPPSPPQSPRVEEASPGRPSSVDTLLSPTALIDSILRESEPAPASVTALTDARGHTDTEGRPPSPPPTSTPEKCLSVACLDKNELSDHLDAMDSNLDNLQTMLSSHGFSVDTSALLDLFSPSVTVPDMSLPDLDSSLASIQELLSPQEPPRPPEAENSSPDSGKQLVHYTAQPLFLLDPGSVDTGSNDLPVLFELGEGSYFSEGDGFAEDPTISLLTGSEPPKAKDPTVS
Summary of the method: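 Liver-derived HepG2 cells carry transiently introduced multiple reporter units governed by cis promoters. Reporter RNA measured 24 h post-dose through reverse transcription, PCR amplification, fluorescent labelling and capillary electrophoresis, normalised to DMSO.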

[17] = ATG_MRE_CIS: Attagene CIS-FACTORIAL HepG2 Assay for human Metal Responsive Element (MRE) (AID 2282954); details: HepG2 MRE cis-reporter transcription, Attagene multiplex; actives raise or lower the signal
Summary of the method: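 Endogenous MRE-dependent transcription read as reporter mRNA in transiently transfected human HepG2 cells at 24 h. RNA reverse-transcribed, PCR-amplified, labelled and resolved by capillary electrophoresis; gain or loss relative to DMSO.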

[18] = molecular target: Paired box protein Pax-6 (Homo sapiens) (UniProt P26367); assay: ATG_Pax6_CIS: Attagene CIS-FACTORIAL HepG2 Assay for human Paired Box 6 (PAX6) (AID 2282956); details: HepG2 CIS-FACTORIAL PAX6 reporter transcription, RNA readout; actives raise or lower the signal
Sequence of Paired box protein Pax-6 (Homo sapiens) (P26367 whole entry, looked up): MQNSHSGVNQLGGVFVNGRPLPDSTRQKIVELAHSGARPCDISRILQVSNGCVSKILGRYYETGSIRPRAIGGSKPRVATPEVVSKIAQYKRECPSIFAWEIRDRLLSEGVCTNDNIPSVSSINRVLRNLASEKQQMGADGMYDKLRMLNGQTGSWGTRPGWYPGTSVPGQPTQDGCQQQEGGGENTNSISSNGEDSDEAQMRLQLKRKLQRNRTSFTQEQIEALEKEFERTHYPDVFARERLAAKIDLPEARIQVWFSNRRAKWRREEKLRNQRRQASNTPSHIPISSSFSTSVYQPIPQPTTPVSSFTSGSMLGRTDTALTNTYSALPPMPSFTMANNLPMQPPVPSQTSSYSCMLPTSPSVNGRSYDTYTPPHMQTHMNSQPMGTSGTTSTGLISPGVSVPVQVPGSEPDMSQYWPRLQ
Summary of the method: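 Readout: reporter transcript fluorescence after RT-PCR and capillary electrophoresis. Cells: HepG2, transiently transfected with cis-regulated MRTUs. Exposure 24 h. Gain or loss of signal fitted bidirectionally relative to DMSO.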

[19] = ATG_PBREM_CIS: Attagene CIS-FACTORIAL HepG2 Assay for human Phenobarbital-responsive Enhancer Module (PBREM) (AID 2282955); details: HepG2 PBREM cis-reporter, Attagene multiplexed transcription; actives raise or lower the signal
Summary of the method: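 Cells were transfected with cis-element reporter units and treated for 24 h, after which RNA was extracted and reporter transcripts measured by RT-PCR and capillary electrophoresis.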

Measured: AC50

Cc1nn(C)c(Oc2ccccc2)c1C=NOCc1ccc(C(=O)OC(C)(C)C)cc1
active: [16] 9.45 µM | [17] 1.88 µM | [18] 1.88 µM
not listed: [19]
inactive: all other assays above

C=CCOC(Cn1ccnc1)c1ccc(Cl)cc1Cl (stereo unspecified)
active: [14] 17.4 µM | [16] 84.4 µM | [17] 24.5 µM | [18] 50 µM
not listed: [3] | [9]
inactive: all other assays above

Oc1ccc(C(c2ccc(O)cc2)C(Cl)(Cl)Cl)cc1
not listed: [3] | [19]
inactive: all other assays above

COC(=O)CSc1cc(N=c2sc(=O)n3n2CCCC3)c(F)cc1Cl
not listed: [3]
inactive: all other assays above

CCOC(=O)c1ccc(O)cc1
inactive: [1] | [2] | [4] | [5] | [6] | [7] | [8] | [9] | [10] | [11] | [12] | [13] | [14] | [15] | [16] | [17] | [19] | [18]
active: [18] 100 µM

CCOC(=O)C(C)Oc1ccc(Oc2cnc3cc(Cl)ccc3n2)cc1 (stereo unspecified)
not listed: [16]
inactive: all other assays above

S=C([S-])NCCNC(=S)[S-].[Mn+2]
not listed: [3] | [9] | [19]
inactive: all other assays above

N[C@@H](Cc1cc(I)c(Oc2ccc(O)c(I)c2)c(I)c1)C(=O)O
active: [5] 1.32 µM | [14] 16.3 µM and 19.5 µM and 1.93 µM | [16] 107 µM and 160 µM | [17] 50.6 µM and 23.7 µM and 94 µM | [19] 24.4 µM
inactive: [1] | [2] | [4] | [5] | [6] | [7] | [8] | [10] | [11] | [12] | [13] | [14] | [15] | [16] | [17] | [19] | [18]

S=C(S)NCCNC(=S)S.[Mn+2].[S-]C([S-])=NCCN=C([S-])[S-].[Zn+2]
active: [11] 9.92 µM and 10.9 µM and 50 µM | [14] 18.3 µM and 976 nM | [18] 9.92 µM and 15 µM and 12 µM
inactive: [1] | [2] | [4] | [5] | [6] | [7] | [8] | [10] | [11] | [12] | [13] | [14] | [15] | [16] | [17] | [18]

CN(C)C(=O)Nc1ccc(Cl)c(Cl)c1
active: [14] 62.6 µM | [17] 77.4 µM
inactive: [1] | [2] | [3] | [4] | [5] | [6] | [7] | [8] | [10] | [11] | [12] | [13] | [14] | [15] | [16] | [17] | [19] | [18]

COC(=O)c1ccccc1S(=O)(=O)NC(=O)Nc1nc(OC(F)F)cc(OC(F)F)n1
inactive: all assays above

CC(C)(c1ccc(O)cc1)c1ccc(O)cc1
active: [4] 101 µM and 33.7 µM | [5] 58.2 µM | [6] 57.7 µM | [8] 58.5 µM | [11] 142 µM [middle of 5 runs] | [14] 179 µM | [15] 45.7 µM | [16] 153 µM [middle of 6 runs] | [18] 105 µM [middle of 4 runs]
inactive: [1] | [2] | [4] | [5] | [6] | [7] | [8] | [11] | [12] | [13] | [14] | [15] | [16] | [17] | [19] | [18]

CCSC(=O)N(CC(C)C)CC(C)C
not listed: [9]
inactive: all other assays above

COC(=O)c1ccccc1C(=O)O
not listed: [9]
inactive: all other assays above

COc1c(Cl)ccc(Cl)c1C(=O)O
not listed: [9] | [10]
inactive: all other assays above

— PubChem BioAssay (EPA / NIEHS)
